Compound activity from PubChem.
HP1b binding inh: HTS for Inhibitors of HP1-beta Chromodomain Interactions with Methylated Histone Tails | AID 540317, 2011 | Potency, µM (top dose mostly 114 µM), inactives show top-dose activity change, negative = inhibition, usual class: inhibitors | AlphaScreen HP1-beta / biotin-H3K9me3 peptide binding | 0.56% of 390,000 active; note: potency is the fitted concentration of half-maximal effect; nearly all actives have a fitted effect of over 70% in size
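AlphaScreen: HP1-beta (50 nM) preformed 30 min with biotin-H3(1-18)K9me3 peptide (50 nM) in PBS pH 7.4, 0.01% Tween-20. Compound added for 30 min at RT, then streptavidin donor/nickel chelate acceptor beads (10 ug/mL) for 30 min.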
BAZ2B inh: qHTS Assay for Inhibitors of BAZ2B. Potency, µM (highest dose often 114 µM), without a hit: top-dose activity change, negative = inhibition, usual class: inhibitors. 4.4% of 360,000 active. AlphaScreen BAZ2B-H3K14Ac peptide displacement; note: potency is the fitted concentration of half-maximal effect; % is set by controls: 0 for no effect and ±100 for the full control effect; nearly all actives have a fitted effect of over 60% in size
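In this displacement format the biotinylated H3(5-23) peptide acetylated at Lys14 serves as ligand at 50 nM, with BAZ2B at 50 nM in PBS pH 7.4 containing 0.01% Tween-20. Donor and acceptor beads are 10 ug/mL final.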
JMJD2A Tudor: qHTS Assay for Inhibitors of JMJD2A-Tudor Domain | AlphaScreen JMJD2A-Tudor / H3K4me3 peptide binding | 4.4% of 390,000 active | AID 504339, 2011 | Potency, µM (titrated, usually from 114 µM), for the others: at the highest dose activity change, negative = inhibition, actives largely listed as inhibitors; note: potency is the fitted concentration of half-maximal effect; % is set by controls: 0 for no effect and ±100 for the full control effect; nearly all actives have a fitted effect of over 50% in size
PI5P4K alpha inh: qHTS for Inhibitors of phosphatidylinositol 5-phosphate 4-kinase (PI5P4K). AID 652105, 2013. 1.2% of 330,000 active. max response, %. PI5P4Kalpha enzyme, ADP-Glo luminescence, 60 min; active compounds read low; active = max response of -50% or lower; inconclusive = between -30% and -50%; inactive = -30% or higher; note: value at the top dose of about 77 µM; % is set by controls: 0 for no effect and ±100 for the full control effect
Target sequence (P48426 whole entry, looked up): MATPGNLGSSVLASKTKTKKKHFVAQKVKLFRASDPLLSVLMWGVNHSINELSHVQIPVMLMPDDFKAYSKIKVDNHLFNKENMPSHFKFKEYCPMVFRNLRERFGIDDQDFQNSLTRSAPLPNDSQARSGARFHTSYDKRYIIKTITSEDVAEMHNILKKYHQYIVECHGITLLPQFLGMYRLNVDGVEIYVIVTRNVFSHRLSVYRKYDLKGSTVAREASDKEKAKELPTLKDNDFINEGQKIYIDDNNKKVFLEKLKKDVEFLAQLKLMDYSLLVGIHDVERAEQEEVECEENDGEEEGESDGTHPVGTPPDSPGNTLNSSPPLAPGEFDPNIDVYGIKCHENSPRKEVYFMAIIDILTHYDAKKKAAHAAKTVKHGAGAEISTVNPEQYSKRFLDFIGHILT
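Enzyme plus substrate dispensed, test compounds pinned in, then ATP (5 microM final) added. After 60 min at RT, ADP-Glo reagent 1 for 45 min and reagent 2 for 30 min preceded luminescence imaging.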
G9a block: qHTS Assay for Inhibitors of Histone Lysine Methyltransferase G9a. Histone-lysine N-methyltransferase EHMT2 (Homo sapiens), Q96KQ7. G9a H3K9 monomethylation, AlphaScreen, 2 h. Potency, µM (top dose mostly 102 µM), for inactives: at the highest dose activity, negative = inhibition, actives largely listed as inhibitors. 8.8% of 350,000 active; note: potency is the fitted concentration of half-maximal effect; % is set by controls: 0 for no effect and ±100 for the full control effect; nearly all actives have a fitted effect of over 75% in size
Target sequence (Q96KQ7 913-1193 limits assumed): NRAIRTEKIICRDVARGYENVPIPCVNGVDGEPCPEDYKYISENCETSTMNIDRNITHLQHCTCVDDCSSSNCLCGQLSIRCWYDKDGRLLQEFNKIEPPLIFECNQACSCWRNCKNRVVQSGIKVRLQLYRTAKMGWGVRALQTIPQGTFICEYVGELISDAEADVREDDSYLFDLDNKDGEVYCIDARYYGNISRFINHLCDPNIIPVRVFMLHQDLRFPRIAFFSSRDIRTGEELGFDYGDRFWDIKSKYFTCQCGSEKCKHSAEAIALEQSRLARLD
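AlphaScreen read-out: biotin-H3K9 peptide (500 nM) methylation by 20 nM enzyme with 20 uM SAM, 2 h at room temperature after 15 min compound preincubation; anti-monomethyl H3K9 antibody plus donor/acceptor beads, 10 min dark.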
L3MBTL1 block: qHTS Assay for the Inhibitors of L3MBTL1; Lethal(3)malignant brain tumor-like protein 1 (Homo sapiens), Q9Y468; AlphaScreen L3MBTL1–H3K9me1 peptide binding; 0.66% of 230,000 active; Potency, µM (highest dose often 57.1 µM), inactives show top-dose activity, negative = inhibition, hits mostly inhibitors; note: potency is the fitted concentration of half-maximal effect; % is set by controls: 0 for no effect and ±100 for the full control effect; nearly all actives have a fitted effect of over 60% in size
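L3MBTL1 50 nM + b-AHA-H3(1-15)K9me1 75 nM, 30 min RT; compound added, 30 min RT; streptavidin donor/Ni-chelate acceptor beads 10 ug/mL each final, 30 min RT dark; AlphaScreen read.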
The depositor's hits bear a star; ? = inconclusive; . = no result given; [ ] = remark or other dose. In the library only some 11% were active in any assay of this set; here they are far more common. Unless noted, calls come from the whole dose curve; as a rule, active = well fitted inhibition curve with a large enough effect; inconclusive = small, poorly fitted or top-dose-only effect; inactive = no such curve, though single readings can be large or run the other way.

SMILES	HP1b binding inh	BAZ2B inh	JMJD2A Tudor	PI5P4K alpha inh	G9a block	L3MBTL1 block
Clc1ccc(-c2nnc3sc(-c4ccc(Br)o4)nn23)c(Cl)c1	35.2%	-20.7%	-9.5%	5.9	9.7%[2.33 µM]	4.4%
C=CC[n+]1c(-c2ccc(OCC)cc2)csc1NNC(=O)Nc1ccccc1	14.1µM*	10µM*	22.4µM*	.	?	.
CCN(c1ccccc1)S(=O)(=O)c1ccc(Oc2ccc(-n3ccnc3)cc2)nc1	-6.3%	?	89.1µM*	0.4	22.8%[59 µM]	-87.4%
CCOc1ccc(C(=O)N2CCCN(C(=O)c3ccc(OCC)cc3)CC2)cc1	9.9%	5.4%	-21.3%	.	31.6µM*	14.4%
Cc1cccc(NC(=O)c2c(NC(=O)c3cccs3)sc3c2CCC(C)C3)c1 (stereo not given)	63.9%	29.0%	12.7%	.	69.8%[59 µM]	.
CCCCOc1ccc(C2C(=O)N(C3CCCCC3)CC(=O)N2CCCC)cc1 (stereo not given)	45.9%	12.8%	2.1%	.	7.4%[59 µM]	.
O=C1C(=O)N(CCO)C(c2ccccc2)/C1=C(\O)c1ccccc1 (stereo not given)	59.4%	11.2%	-20.7%	-4.1	?	.
CC1=C(C(N)=O)C(c2ccco2)C(C(N)=O)=C(C)N1	41.2%	?	-1.6%	14.1	56.2µM*	-4.3%
COC(=O)N1CCN(c2ccc(C(C)=O)cc2)CC1	26.0%	-5.4%	-7.9%	.	-4.5%[12.7 µM]	.
CC1=CC(C)(C)Nc2ccc(OC(=O)CCN3C(=O)c4ccccc4C3=O)cc21	?	35.5µM*	-18.5%	-3.5	20µM*	-7.7%
CN1CCN(c2ncc3nc(-c4ccccc4)c(=O)n(CCC#N)c3n2)CC1	.	.	.	.	-1.3%[12.7 µM]	.
CCN(CC)S(=O)(=O)c1ccc(N2CCCCC2)c(NC(=O)/C=C/c2ccc(OC)c(OC)c2)c1	28.5%	3.3%	-9.6%	7.3	14.0%[59 µM]	-7.9%
Cc1sc(NC(=S)Nc2ccc(F)cc2)c(C(N)=O)c1C	-10.0%	-15.0%	-6.0%[11.4 µM]	-7.5	28.2µM*	-8.6%
Cc1ccc(Cl)cc1Nc1nc(-c2sc(NC(=O)c3ccccc3)nc2C)cs1	.	?	.	.	.	-13.9%
COc1cccc2c1OC(=O)CC2c1ccccc1C (stereo not given)	.	.	.	.	1.0%	.
Cc1ccc2nc(/C(C#N)=C/c3ccc(-c4ccccc4C(=O)O)o3)[nH]c2c1	24.5%	?	-18.7%	?	?	.
Fc1ccc(-c2nnc(SCc3ncc(-c4ccccc4)o3)n2CC2CCCO2)cc1 (stereo not given)	60.8%	9.2%	-21.6%	-0.2	?	6.5%
C=C(C)Cn1c(SCC(=O)Nc2cccc(Cl)c2)nc2sc3c(c2c1=O)CCCC3	-5.0%	-7.3%	-18.3%	.	-3.0%[59 µM]	.
COc1cccc(CN2CCC(N(CCc3ccccc3)Cc3ccccc3)CC2)c1OC	?	50.1µM*	0.891µM*	0.9	8.91µM*	-3.3%
CCOc1ccc2nc(N(CCCN(C)C)C(=O)c3ccc(S(=O)(=O)N4CCCC4)cc3)sc2c1	8.0%	?	-8.2%	-1.4	?	.
Cc1cccc(NC(=O)C2C3C=CC(O3)C2C(=O)O)c1 (stereo not given)	.	4.4%	.	.	28.2µM*	0.5%
COc1ccc(/C(O)=C2/C(=O)C(=O)N(CC3CCCO3)C2c2ccc(O)c(OC)c2)cc1 (stereo not given)	-17.9%	-6.1%	-26.1%	-2.6	50.1µM*	-18.1%
CC(C)(C)CN1CCNC(=O)C1CC(=O)N1CCN(c2ccccc2)CC1 (stereo not given)	27.9%	-20.0%	-21.5%	5.0	56.2µM*	2.6%
CCN(CC)c1ccc(C=Nc2cc(C)cc(C)c2)c(O)c1	-4.4%	8.7%	-19.7%	-9.4	8.91µM*	-6.0%
C=CCn1c(SCC(=O)NC2CCCC2)nc2scc(-c3ccco3)c2c1=O	12.3%	?	-35.7%	-83.4*	?	.
SMILES	HP1b binding inh	BAZ2B inh	JMJD2A Tudor	PI5P4K alpha inh	G9a block	L3MBTL1 block
O=C(COC(=O)Cc1ccccc1F)Nc1ccc(Cl)cn1	-11.2%	11.5%	20µM*	?	-30.1%	.
Cc1ccccc1OCC(=O)Nc1ccccc1C(=O)N1CCCCC1	31.5%	-1.8%	-0.7%	7.7	?	.
CC(=O)N1CCOc2cc(S(=O)(=O)NCc3ccccc3Cl)c(C)cc21	33.2%	-1.9%	-16.1%	.	-26.3%[59 µM]	.
Cc1ccc2sc(N(CCCN(C)C)C(=O)CN3C(=O)c4ccccc4C3=O)nc2c1C	-12.8%	.	-35.9%	0.4	50.1µM*	.
CCn1nc(C)c(CCN(C)C(=O)Nc2cc(Cl)ccc2C)c1C	40.1%	-14.1%	1.3%	.	-2.1%[12.7 µM]	.
COc1ccc(/C(C)=N/Nc2ccc(F)cc2F)c(O)c1	25.8%	-16.3%	-14.0%	6.4	2.51µM*	24.3%
CCOC(=O)C(=O)Nc1c(C(=O)Nc2cccc(F)c2)oc2ccccc12	70.1%	28.7%	-1.7%	.	40.6%[59 µM]	.
COc1ccc(N/C(=C(/C(Cl)=C(Cl)Cl)[N+](=O)[O-])n2nnc3ccccc32)cc1OC	.	56.2µM*	.	.	14.1µM*	.
Cc1nn2c(-c3cccc(NC(=O)CSc4nc5ccccc5o4)c3)nnc2c2ccccc12	2.7%	8.6%	-27.6%	?	15.8µM*	-8.0%
COc1nc(Oc2ccc(=O)n(-c3ccccc3)n2)nc(N(C)C)n1	49.6%	4.4%	-6.6%	.	?	.
O=C(c1ccc2c(c1)N(Cc1ccc(F)cc1)C(=O)c1ccccc1S2(=O)=O)N1CCC(Cc2ccccc2)CC1	28.7%	-24.8%	-16.2%	.	-31.0%[59 µM]	.
CC(C)c1ccc(/C=c2\sc3n(c2=O)C(N)=C(C#N)C(c2ccc(C(C)C)cc2)C=3C(N)=O)cc1 (stereo not given)	16.9%	.	-12.0%	?	.	.
Cc1cc(C(=O)NP(=O)(N2CCOCC2)N2CCOCC2)c(C)n1-c1ccc(N(C)C)cc1	-11.8%	?	?	1.4	22.4µM*	-8.4%
COc1ccc(-c2noc(CN(C(C)C)S(=O)(=O)c3ccc(Br)cc3)n2)cc1	73.2%	5.1%	27.7%	.	48.5%[59 µM]	.
O=S(=O)(c1ccccc1)N1CCC2(CC1)CN(c1ccccn1)C2	.	.	.	.	46.0%[12.7 µM]	.
O=C(NCc1ccc(F)cc1)C1CCCCN1S(=O)(=O)c1ccc(F)cc1 (stereo not given)	18.9%	8.1%	6.5%	.	10.2%[59 µM]	.
COc1cccc(/C(O)=C2/C(=O)C(=O)N(CCN3CCOCC3)C2c2cccs2)c1 (stereo not given)	13.9%	-4.4%	?	-16.5	44.7µM*	1.6%
COc1cc2c(C#N)c(N3CCCCC3)nc(N)c2c(N)n1	44.7%	-1.3%	-10.3%	-28.2	11.0%	-3.5%
O=C(N/N=C/c1ccccn1)c1cccs1	31.5%	31.6µM*	?	-0.3	-7.7%	-35.1%
CCCN1C2CCCC1CC(NC(=O)NC1CCCCC1)C2 (stereo not given)	35.6%	8.8%	-11.0%	.	23.0%	5.0%
